From PubChem BioAssay
VACV mCherry inh: vaccinia inhibition (mCherry reporter); Vaccinia virus mCherry reporter infection, fluorescence; Potency, µM (highest dose often 36.5 µM), for inactives: at the top dose activity change, negative = inhibition, usual class: inhibitors; 310,000 tested, 0.63% active; calls by dose curve; tested in A549 cells; note: potency is the fitted concentration of half-maximal effect; nearly all actives have a fitted effect of over 35% in size
HCMV inh: blocks human cytomegalovirus replication; HFF cells, HCMV-luciferase reporter, 72 h; hits give low values; activity change, negative = inhibition, % at 57.5 µM; 410,000 tested, 4.5% active; AID 1259415; in the data active = activity change below about -60%; inconclusive = no clear call, values can overlap the other calls; inactive = above about -39%
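Human foreskin fibroblasts infected with luciferase-reporter HCMV at MOI 1 PFU/cell, compounds at two doses. Luciferase measured 72 h post infection; normalized to buffer-only basal and Salinomycin (10uM) controls.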
HCV inhibitor: blocks hepatitis C virus | Huh7.5.1 HCVcc-Cre infection, luciferase reporter, 44 h | Potency, µM (titrated, usually from 41.8 µM), for inactives: top-dose activity change, negative = inhibition, most hits filed as inhibitors | AID 651820 | 340,000 tested, 3.4% active; active = well fitted inhibition curve with a large enough effect; inconclusive = small, poorly fitted or top-dose-only effect, or another doubt; inactive = no such curve, though single readings can be large or run the other way; note: potency is the fitted concentration of half-maximal effect
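Luciferase read-out (15 sec integration) after a 15 min room-temperature substrate step quantifies HCVcc-Cre infection. Cells, 1,000 per well, had compound added 4 h post-plating, then virus at ~0.5 moi, and were cultured 44 h.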
VACV Venus inh: vaccinia inhibition (Venus reporter); Vaccinia virus Venus reporter expression, fluorescence; Potency, µM (highest dose often 36.5 µM), for inactives: top-dose activity change, negative = inhibition, hits mostly inhibitors; 330,000 tested, 0.46% active; AID 720580; calls by dose curve; tested in A549 cells; note: potency is the fitted concentration of half-maximal effect; nearly all actives have a fitted effect of over 30% in size
FMDV antiviral: foot and mouth disease virus antiviral activity; FMDV antiviral cell-based qHTS; Potency, µM (series often up to 57.9 µM), for inactives: at the highest dose activity change, negative = inhibition, actives largely listed as inhibitors; 410,000 tested, 1.2% active; AID 1159524; calls by dose curve; tested in HEK293T cells; note: read-out not given here; potency is the fitted concentration of half-maximal effect; nearly all actives have a fitted effect of over 45% in size
An asterisk follows results filed as active; i = inactive; u = inconclusive; x = no result shown; [ ] = dose if it differs, or a comment. Hits are enriched below; roughly 7.3% of the tested compounds scored in any of these assays. % is set by controls: 0 for no effect and ±100 for the full control effect.

SMILES | VACV mCherry inh | HCMV inh | HCV inhibitor | VACV Venus inh | FMDV antiviral
COc1ccc(CCn2c3c(c(=O)[nH]c2=S)CN(c2ccccc2)CN3)cc1OC | -13% | x | x | u | x
COc1ccc(S(=O)(=O)c2c(Nc3cccc(C)c3C)sc(C(=O)c3ccccc3)c2N)cc1 | -28% | u | x | -24% | 21%
Cc1cc(CNC(=O)c2cccc([N+](=O)[O-])c2C)c2ccccc2n1 | -8% | -73* | u | -19% | 14µM*
CC(C)Oc1ccc(CNS(=O)(=O)c2ccc(-c3cc(C(F)(F)F)on3)s2)cc1 | -10% | -2 | x | -2% | -17%
O=C1OCc2cc(NS(=O)(=O)c3cccs3)ccc21 | -12% | -63* | 5% | -5% | x
COc1ccccc1N1CCN(C(=O)c2c(-c3ccccc3Cl)noc2C)CC1 | x | 5 | 11µM* | u | u
Cc1c(P(=S)(c2ccccc2)c2ccccc2)[n+]2ccccc2n1C/C=C/c1ccccc1 | x | -99* | x | x | u
CC(Oc1cccc(Cl)c1)C(=O)Nc1nc(-c2ccccn2)cs1 (stereo unspecified) | 11µM* | -72* | 6.3µM* | u | u
Cc1ccc(-c2cc3nccc(-c4cc([N+](=O)[O-])ccc4O)n3n2)cc1 | -21% | -63* | x | -11% | -11%
CSc1nc(N(C)NC(=O)c2ccccc2)c2ccccc2n1 | u | -23 | u | u | -13%
O=c1c2ccccc2oc2ccc(-c3ccoc3)cc12 | -4% | x | x | -6% | x
CC(=O)CSc1nnc(-c2ccc3c(c2)OCO3)o1 | -21% | 52 | -4% | -13% | -40%
CCN1C(=O)[C@H]2[C@@H](c3ccc(-c4ccc(OC)cc4)cc3)N3CCC[C@@]3(C(=O)OC)[C@H]2C1=O | i | -101* | u | -16% | -9%
COC(=O)C(c1ccccc1)(c1cn(C)c2cc(Br)ccc12)C(Nc1ccccc1)c1ccccc1 (stereo unspecified) | x | -7 | x | x | x
N=c1c(C(=O)NCc2ccco2)cc2c(=O)n3ccccc3nc2n1CCc1ccccc1 | x | u | -23% | -1% | -23%
CC(C)SCCCOc1ccc(C(C)(C)C)cc1 | x | -86* | 5% | -1% | 42%
CC[n+]1c(C=C2C=C(C)OC(C)=C2)sc2ccccc21 | -29% | -98* | 2.5µM* | 79% | u
CSc1nc(N(CCO)CCO)c2sc3nc(-c4ccco4)c4c(c3c2n1)CCC4 | -20% | -6 | 6.3µM* | u | -29%
COC(=O)c1cc(NC(=O)Nc2cccc(Cl)c2)ccc1Cl | u | -99* | 10µM* | u | x
COc1ccc(N2CCN(C3CC(=O)N(Cc4ccccc4)C3=O)CC2)cc1 (stereo unspecified) | -13% | -25 | 6% | -9% | -16%
Cc1noc(C)c1-c1cc(NC2CCNCC2)ncn1 | x | x | x | x | -18%
Cc1cc(N2CCCCC2)nc(N2CCCCC2)n1 | -20% | -61* | 3% | -26% | -18%
Cc1cccc(Nc2cc(C)c3c(O)cccc3n2)c1C | 14µM* | -65* | u | u | 4%
CCN(CC)c1nc2c(S(=O)(=O)c3ccccc3)nnn2c2ccc(Cl)cc12 | u | -76* | x | u | 11%
CCCn1nc(-c2ccccc2)c2nc3ccccc3nc21 | x | -6 | 25% | -23% | 1%
SMILES | VACV mCherry inh | HCMV inh | HCV inhibitor | VACV Venus inh | FMDV antiviral
COC(=O)c1c(C)n(Cc2ccco2)c2ccc(O)cc12 | x | 2 | u | x | u
O=[N+]([O-])c1cccc(N=Nc2ccc(O)cc2O)c1 | u | -80* | 1.8µM* | u | -9%
Cc1sc2nc(C3CC3)nc(N3CCN(C(=O)c4ccc(F)cc4)CC3)c2c1C | -11% | -81* | u | -5% | -28%
O=C1NC(=O)N(c2ccc3c(c2)OCO3)C(=O)/C1=C/c1ccsc1 | x | 30 | 22% | x | u
CCCCNC(=O)N[C@H]1CC[C@@]23CCCN2C(=O)CCC[C@H]3[C@H]1C | x | -8 | x | x | x
CCC1(C2CCN(Cc3ccc(OC)cc3)CC2)NC(=O)N(CC2COc3ccccc3O2)C1=O (stereo unspecified) | -9% | x | x | -5% | -22%
COc1ccc(OC)c(N(CC(=O)NCc2ccccc2)S(=O)(=O)c2ccccc2)c1 | 0% | 5 | x | 0% | 28%
CCOc1cc(/C=C2/NC(=O)N(CC(=O)Nc3cccc(C)c3)C2=O)ccc1OC | -8%[1.46 µM] | u | -13% | -16% | -23%
CCOc1nc(SCCOc2ccccc2)nc(N(C)C)n1 | -16% | -4 | 11µM* | -23% | -19%
CCOC(=O)C1CCCCN1Cc1nc(N2CCN(C(C)=O)CC2)c2ccccc2n1 (stereo unspecified) | -8% | x | x | 8% | 5%
OC[C@H]1O[C@@H](O[C@H]2[C@H](O)[C@@H](O)[C@H](O)O[C@@H]2CO)[C@H](O)[C@@H](O)[C@@H]1O | i | x | x | 0% | 2%
Cc1cc(O)c2c(c1O)C(=O)c1c(O)cc(C)c(O)c1C2=O | -4% | x | x | 6% | -15%
CC[C@@H](C)[C@@H](C(=O)N1CCN(C(=O)OC(C)(C)C)CC1)n1cc(CCCCNC(=O)OC(C)(C)C)nn1 | -2% | -27 | u | -3% | 13µM*
Cc1ccc(/C=N/Nc2ccc(C(=O)O)cc2)s1 | -4% | -73* | 5% | 4% | 6.3µM*
CCOC(=O)C1=CCN(S(=O)(=O)c2ccc(Br)cc2)C1c1cccc(Cl)c1 (stereo unspecified) | x | -16 | x | x | x
COc1cc(CNCc2ccncc2)cc(Br)c1OCc1ccccc1F | x | -90* | u | x | 32µM*
COc1ccc(-n2c(CCNC(=O)c3ccc(-c4cccc(F)c4)cc3)nnc2SC)cc1 | -17% | x | x | -11% | -5%
COc1ccc(/C=C(/C(=O)c2ccc(Cl)cc2Cl)n2cncn2)cc1 | x | -16 | 12% | x | u
S=c1nc[nH]c2n[nH]nc12 | 10% | x | x | -21% | x
COC(=O)C1=C(c2ccccc2OCc2ccccc2)C[C@@H]2CC[C@H]1N2C(=O)NCc1ccc(F)cc1 | 0% | -34 | 7.1µM* | u | -29%
Cc1ccc2c(c1)C(O)(C1C(=O)N(C)c3ccccc31)C(=O)N2Cc1ccccc1 (stereo unspecified) | x | -17 | x | x | x
Cc1c(Nc2cc(Cl)c3nonc3c2[N+](=O)[O-])c(=O)n(-c2ccccc2)n1C | u | 89 | 4µM* | 28µM* | 14µM*
Cc1ccc2c(c1)C1CN(C)CCC1N2C(=O)c1ccc(Br)o1 (stereo unspecified) | x | 53 | 4% | -15% | 0%
COc1ccc(NC(=O)Nc2cccc(OC)c2)cc1 | -2% | -21 | -19% | -18% | x
Cc1ccc(S[C@@H](CCN2CC[C@H](NC(=O)OCc3ccccc3)CCC2=O)c2ccccc2)cc1 | -14% | u | 13µM* | -27% | -19%
